Results from the supplement of paper PMC11732987, “Enantioselective OTUD7B fragment discovery through chemoproteomics screening and high-throughput optimisation” (Communications Chemistry, 2025).
A number with no mark means an inactive call.

How the values were obtained:
Experiment in all cases: log2 ratio of Biotin-Ahx-Ub-VS probe labelling (fragment/DMSO); higher = less target engagement (more negative = stronger competition), active = hit call of the paper (q ≤ 0.05, log2 ratio ≤ -1)
Details in all cases: compound concentration: 200 uM; treatment time: 3 h
OTUD6B = molecular target: T1, OTUD6B (UniProt Q8N6M0)
T1 sequence (whole entry): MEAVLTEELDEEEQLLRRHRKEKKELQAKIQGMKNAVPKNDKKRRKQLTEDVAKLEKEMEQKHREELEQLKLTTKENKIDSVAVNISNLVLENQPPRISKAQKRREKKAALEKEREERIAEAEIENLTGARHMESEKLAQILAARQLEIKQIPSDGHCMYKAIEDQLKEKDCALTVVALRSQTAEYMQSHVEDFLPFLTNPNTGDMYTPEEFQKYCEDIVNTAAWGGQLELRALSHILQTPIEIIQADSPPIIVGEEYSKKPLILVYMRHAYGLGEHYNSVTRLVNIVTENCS
Outline: (§1)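 Labelling with Biotin-Ahx-Ub-VS (0.5 µM final, 1 h) followed a 3 h triplicate treatment of HEK293T lysate (495 µg per sample, Tris/CHAPS/IGEPAL buffer with protease inhibitors) with fragment at 200 µM or vehicle. Labelled DUBs were NeutrAvidin-enriched, digested with LysC and trypsin, and run by diaPASEF LC-MS/MS. The values, average log2 fragment/vehicle ratios by unpaired t-test, come from global-median-normalised Spectronaut label-free quantities. Proteins with ≥2 unique peptides were used.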

OTUD7B = molecular target: T2, OTUD7B (UniProt Q6GQQ9)
T2 sequence (whole entry): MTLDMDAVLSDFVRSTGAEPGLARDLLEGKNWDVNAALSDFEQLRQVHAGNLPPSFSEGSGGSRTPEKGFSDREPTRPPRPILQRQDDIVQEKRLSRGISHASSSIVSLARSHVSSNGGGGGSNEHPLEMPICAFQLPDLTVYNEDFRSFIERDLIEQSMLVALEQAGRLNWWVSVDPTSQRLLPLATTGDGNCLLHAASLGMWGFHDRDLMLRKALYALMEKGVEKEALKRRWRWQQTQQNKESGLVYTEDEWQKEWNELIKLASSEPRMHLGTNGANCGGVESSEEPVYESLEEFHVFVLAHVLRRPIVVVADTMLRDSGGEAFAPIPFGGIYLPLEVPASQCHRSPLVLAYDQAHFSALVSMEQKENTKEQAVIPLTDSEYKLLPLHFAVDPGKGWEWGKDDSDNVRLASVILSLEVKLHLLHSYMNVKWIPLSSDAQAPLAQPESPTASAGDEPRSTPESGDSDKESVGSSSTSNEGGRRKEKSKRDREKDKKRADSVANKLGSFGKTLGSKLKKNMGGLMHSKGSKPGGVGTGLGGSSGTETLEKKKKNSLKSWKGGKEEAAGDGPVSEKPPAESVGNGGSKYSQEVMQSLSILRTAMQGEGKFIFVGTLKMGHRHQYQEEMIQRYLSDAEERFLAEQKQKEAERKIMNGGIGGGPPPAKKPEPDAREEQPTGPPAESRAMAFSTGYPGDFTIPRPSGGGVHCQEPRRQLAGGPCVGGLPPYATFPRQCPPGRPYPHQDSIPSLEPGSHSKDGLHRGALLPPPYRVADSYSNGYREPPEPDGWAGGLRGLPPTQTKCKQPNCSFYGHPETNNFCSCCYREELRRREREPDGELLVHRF
Outline: as §1

PRPF8 = PRPF8 (UniProt Q6P2Q9)
Outline: as §1

PSMD7 = molecular target: T3, PSMD7 (UniProt P51665)
T3 sequence (whole entry): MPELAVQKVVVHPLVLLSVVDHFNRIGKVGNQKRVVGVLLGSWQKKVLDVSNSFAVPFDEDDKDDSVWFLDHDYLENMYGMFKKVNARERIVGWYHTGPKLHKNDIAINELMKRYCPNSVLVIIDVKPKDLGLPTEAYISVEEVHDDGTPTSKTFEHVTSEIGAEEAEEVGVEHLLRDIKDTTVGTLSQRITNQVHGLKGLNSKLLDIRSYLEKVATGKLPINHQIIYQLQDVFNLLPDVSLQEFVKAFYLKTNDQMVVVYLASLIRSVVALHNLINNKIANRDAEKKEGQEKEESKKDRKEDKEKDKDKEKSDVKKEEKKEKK
Outline: as §1

UCHL1 = UCHL1 (UniProt P09936)
Chain of UCHL1 (P09936 whole entry, looked up): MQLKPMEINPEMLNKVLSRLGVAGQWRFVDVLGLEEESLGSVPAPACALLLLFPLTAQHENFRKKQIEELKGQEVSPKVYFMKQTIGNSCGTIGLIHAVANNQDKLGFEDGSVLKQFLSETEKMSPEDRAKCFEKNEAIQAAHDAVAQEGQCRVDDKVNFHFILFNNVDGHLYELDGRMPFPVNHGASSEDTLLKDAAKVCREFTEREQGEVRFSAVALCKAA
Outline: as §1

UCHL3 = molecular target: T4, UCHL3 (UniProt P15374)
T4 sequence (whole entry): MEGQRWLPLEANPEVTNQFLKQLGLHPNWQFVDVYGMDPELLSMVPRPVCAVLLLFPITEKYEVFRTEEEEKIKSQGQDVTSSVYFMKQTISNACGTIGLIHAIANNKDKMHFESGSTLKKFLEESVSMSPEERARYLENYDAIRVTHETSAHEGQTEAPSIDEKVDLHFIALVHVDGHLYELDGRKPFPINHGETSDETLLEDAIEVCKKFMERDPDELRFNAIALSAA
Outline: as §1

UCHL5 = molecular target: T5, UCHL5 (UniProt Q9Y5K5)
T5 sequence (whole entry): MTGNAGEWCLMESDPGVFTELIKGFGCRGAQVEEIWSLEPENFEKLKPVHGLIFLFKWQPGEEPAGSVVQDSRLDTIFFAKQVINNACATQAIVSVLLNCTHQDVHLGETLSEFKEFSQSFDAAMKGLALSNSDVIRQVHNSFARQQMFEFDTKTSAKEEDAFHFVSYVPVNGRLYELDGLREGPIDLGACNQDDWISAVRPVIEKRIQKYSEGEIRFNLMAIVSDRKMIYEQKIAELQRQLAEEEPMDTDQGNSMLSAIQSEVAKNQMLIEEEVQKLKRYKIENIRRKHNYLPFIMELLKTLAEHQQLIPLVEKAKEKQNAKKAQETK
Outline: as §1

USP10 = USP10 (UniProt Q14694)
Chain of USP10 (Q14694 whole entry): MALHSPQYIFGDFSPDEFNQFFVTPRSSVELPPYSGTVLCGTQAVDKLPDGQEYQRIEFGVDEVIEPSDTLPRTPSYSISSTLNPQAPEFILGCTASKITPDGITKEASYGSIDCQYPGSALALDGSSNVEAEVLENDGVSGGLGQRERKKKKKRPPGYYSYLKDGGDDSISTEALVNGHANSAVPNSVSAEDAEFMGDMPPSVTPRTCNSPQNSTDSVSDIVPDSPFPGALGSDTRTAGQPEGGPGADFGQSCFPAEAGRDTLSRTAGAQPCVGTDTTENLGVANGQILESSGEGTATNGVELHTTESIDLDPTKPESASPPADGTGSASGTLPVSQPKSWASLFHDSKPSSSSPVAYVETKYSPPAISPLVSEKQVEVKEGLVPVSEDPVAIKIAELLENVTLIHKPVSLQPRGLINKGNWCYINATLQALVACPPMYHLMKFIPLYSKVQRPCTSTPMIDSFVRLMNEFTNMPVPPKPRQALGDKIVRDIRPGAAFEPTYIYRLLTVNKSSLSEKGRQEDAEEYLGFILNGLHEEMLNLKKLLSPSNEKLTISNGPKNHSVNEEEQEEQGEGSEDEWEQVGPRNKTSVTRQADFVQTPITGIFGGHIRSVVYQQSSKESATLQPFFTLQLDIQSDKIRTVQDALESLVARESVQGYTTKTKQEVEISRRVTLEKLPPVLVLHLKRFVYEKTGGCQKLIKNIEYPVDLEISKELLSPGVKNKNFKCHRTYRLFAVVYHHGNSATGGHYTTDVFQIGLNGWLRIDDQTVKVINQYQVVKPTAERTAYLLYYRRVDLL
Outline: as §1

USP15 = molecular target: T6, USP15 (UniProt Q9Y4E8)
T6 sequence (whole entry): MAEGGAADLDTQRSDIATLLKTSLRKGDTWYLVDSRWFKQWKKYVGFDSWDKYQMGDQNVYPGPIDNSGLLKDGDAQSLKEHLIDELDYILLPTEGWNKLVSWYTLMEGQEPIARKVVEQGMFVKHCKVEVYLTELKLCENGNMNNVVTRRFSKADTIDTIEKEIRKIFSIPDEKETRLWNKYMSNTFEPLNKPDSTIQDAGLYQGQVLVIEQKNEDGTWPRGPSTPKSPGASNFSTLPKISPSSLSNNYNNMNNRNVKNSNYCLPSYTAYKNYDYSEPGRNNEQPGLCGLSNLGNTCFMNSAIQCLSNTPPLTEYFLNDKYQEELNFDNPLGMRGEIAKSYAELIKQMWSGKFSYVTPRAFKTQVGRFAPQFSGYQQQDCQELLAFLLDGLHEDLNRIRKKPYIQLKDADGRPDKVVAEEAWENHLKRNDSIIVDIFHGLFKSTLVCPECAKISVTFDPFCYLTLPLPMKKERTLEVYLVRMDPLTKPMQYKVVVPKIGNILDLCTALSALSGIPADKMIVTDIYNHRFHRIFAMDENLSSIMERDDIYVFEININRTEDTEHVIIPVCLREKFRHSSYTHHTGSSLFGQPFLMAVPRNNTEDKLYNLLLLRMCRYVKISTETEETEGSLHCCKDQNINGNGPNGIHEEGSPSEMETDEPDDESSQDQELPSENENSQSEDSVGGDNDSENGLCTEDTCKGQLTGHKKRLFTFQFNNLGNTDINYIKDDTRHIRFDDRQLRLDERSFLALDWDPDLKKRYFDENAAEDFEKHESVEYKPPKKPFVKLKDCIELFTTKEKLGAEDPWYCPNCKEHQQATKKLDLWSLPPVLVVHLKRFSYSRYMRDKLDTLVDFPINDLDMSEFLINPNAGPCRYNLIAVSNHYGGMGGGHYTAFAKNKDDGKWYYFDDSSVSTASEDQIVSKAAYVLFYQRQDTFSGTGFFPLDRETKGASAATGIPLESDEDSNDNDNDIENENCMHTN
Outline: as §1

USP16 = USP16 (UniProt Q9Y5T5)
Chain of USP16 (Q9Y5T5 whole entry, looked up): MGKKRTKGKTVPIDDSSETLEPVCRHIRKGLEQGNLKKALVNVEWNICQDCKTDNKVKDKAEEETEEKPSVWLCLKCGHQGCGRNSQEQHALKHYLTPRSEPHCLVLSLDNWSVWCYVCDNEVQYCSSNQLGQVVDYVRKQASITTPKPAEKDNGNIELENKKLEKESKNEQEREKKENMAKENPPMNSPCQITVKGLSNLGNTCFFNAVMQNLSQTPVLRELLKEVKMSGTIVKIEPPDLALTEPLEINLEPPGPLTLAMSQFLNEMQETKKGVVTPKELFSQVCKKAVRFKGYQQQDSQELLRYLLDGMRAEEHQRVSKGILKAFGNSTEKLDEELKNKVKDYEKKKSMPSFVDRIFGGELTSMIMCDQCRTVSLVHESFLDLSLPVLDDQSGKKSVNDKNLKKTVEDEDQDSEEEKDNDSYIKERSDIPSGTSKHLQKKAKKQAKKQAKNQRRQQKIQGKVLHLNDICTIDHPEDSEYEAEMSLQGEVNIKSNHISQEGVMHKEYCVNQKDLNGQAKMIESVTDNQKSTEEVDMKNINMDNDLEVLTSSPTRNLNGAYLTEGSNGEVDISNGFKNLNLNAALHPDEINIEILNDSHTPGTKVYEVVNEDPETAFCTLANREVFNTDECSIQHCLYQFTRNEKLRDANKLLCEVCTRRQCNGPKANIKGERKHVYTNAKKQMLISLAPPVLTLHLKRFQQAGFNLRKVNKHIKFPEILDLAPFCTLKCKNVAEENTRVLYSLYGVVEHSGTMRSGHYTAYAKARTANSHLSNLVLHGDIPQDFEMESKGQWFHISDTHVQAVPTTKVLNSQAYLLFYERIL
Outline: as §1

Row | SMILES | log2 ratio of Biotin-Ahx-Ub-VS probe labelling (OTUD6B) | log2 ratio of Biotin-Ahx-Ub-VS probe labelling (OTUD7B) | log2 ratio of Biotin-Ahx-Ub-VS probe labelling (PRPF8) | log2 ratio of Biotin-Ahx-Ub-VS probe labelling (PSMD7) | log2 ratio of Biotin-Ahx-Ub-VS probe labelling (UCHL1) | log2 ratio of Biotin-Ahx-Ub-VS probe labelling (UCHL3) | log2 ratio of Biotin-Ahx-Ub-VS probe labelling (UCHL5) | log2 ratio of Biotin-Ahx-Ub-VS probe labelling (USP10) | log2 ratio of Biotin-Ahx-Ub-VS probe labelling (USP15) | log2 ratio of Biotin-Ahx-Ub-VS probe labelling (USP16)
1 | Cl.O=C(CCl)NCc1ccnc(Oc2ccccc2F)c1 | -0.263 | -0.533 | -0.054 | -0.0622 | -1.49 (active) | 0.27 | -0.282 | -0.187 | -0.115 | 0.275
2 | O=C(CCl)Nc1cc2c(cc1Cl)OCCCO2 | -0.0697 | -0.399 | 0.00677 | -0.0387 | -1.39 (active) | -0.323 | -0.0527 | -0.157 | -0.172 | -0.508
3 | CCN(C(=O)CCl)C1CCS(=O)(=O)C1 (stereo not given) | -0.144 | -0.284 | -0.167 | -0.00588 | -1.26 (active) | 0.365 | -0.0522 | -0.169 | -0.218 | -0.707
4 | O=C(CCl)Nc1ccc2c(c1)OC(F)(F)O2 | -0.167 | -0.873 | 0.00481 | -0.159 | -1.06 (active) | 0.0771 | -0.471 | -0.126 | -0.192 | 0.132
5 | Cc1cc(NC(=O)CCl)n(-c2ccccc2)n1 | -0.0228 | -0.528 | 0.173 | 0.00596 | -1.18 (active) | 0.614 | -0.0207 | -0.234 | -0.2 | -0.321
6 | O=C(CCl)N1CCN(C(=O)Nc2ccccc2)CC1 | 0.0713 | -0.112 | -0.00577 | 0.0846 | -1.33 (active) | -0.441 | 0.033 | -0.135 | -0.101 | 0.0643
7 | O=C(CCl)Nc1nnc(CC(F)(F)F)o1 | -0.105 | -0.451 | 0.0577 | -0.157 | -1.5 (active) | -0.128 | -0.204 | -0.0274 | -0.341 | 0.0973
8 | O=C(CCl)NCc1ccc(N2CCOCC2)c(F)c1 | 0.111 | -0.497 | -0.0572 | 0.0258 | -1.41 (active) | 0.309 | -0.0833 | -0.131 | -0.0773 | -0.0789
9 | O=C(CCl)Nc1cccc(NC(=O)c2ccccc2)c1 | 0.292 | -0.595 | 0.0439 | 0.102 | -1.07 (active) | -0.427 | 0.221 | -0.0488 | -0.0163 | 0.163
10 | O=C(CCl)N1CC=C(c2c[nH]c3ccccc23)CC1 | -0.33 | -0.605 | 0.0222 | 0.00731 | -1.12 (active) | 0.00279 | -0.387 | -0.299 | -1.46 (active) | 0.156
11 | CN1c2ccccc2C(NC(=O)CCl)CS1(=O)=O (stereo not given) | -0.0927 | -2.41 (active) | 0.0667 | -0.189 | -1.69 (active) | 0.316 | -0.387 | 0.128 | -0.212 | -0.411
12 | CCCn1nccc1NC(=O)CCl | 0.0729 | -1.42 (active) | 0.193 | -0.254 | -0.343 | 0.0705 | -0.074 | -0.0888 | -0.238 | -0.307
13 | O=C(CCl)N1CCC2(CCC(O)CC2)CC1 | -0.306 | -0.236 | -0.102 | -0.109 | -1.76 (active) | 0.404 | -0.157 | -0.17 | -0.243 | 0.0341
14 | O=C(CCl)N1CC2(CCOCC2)C1 | -0.202 | -0.345 | -0.426 | -0.00344 | -1.21 (active) | 0.139 | -0.253 | -0.483 | -0.212 | -0.888
15 | CNC(=O)C1CCN(C(=O)CCl)CC1 | -0.163 | -0.121 | -0.218 | 0.12 | -0.544 | 0.53 | -0.0712 | -0.383 | -0.0196 | 0.31
